Test results: PubChem BioAssay AID1159580 (chemical genetic matrix, 2015)
“And” between values parts separate entries of the source, which are not always exact repeats. Equal entries are not always repeated. About 2,000 (36%) of roughly 5,500 compounds were called active. Roughly 18% stayed inconclusive and do not appear here. Cut-off read from the data, not from the text of the source: active = normalized growth mostly below about 0.91 (no sharp cut-off); inconclusive = no clear call, values can overlap the other calls; inactive = mostly above about 0.92. The list shows a part of the results.

Assay: chemical genetic growth profiling, strain panel (AID 1159580);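 note: tested at 20 µM; growth read once vehicle control cultures reached saturation at 30 °C; 1 = growth at the plate median or of vehicle wells; lower values mean less growth of the strain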
Conditions: S. cerevisiae deletion strains, growth OD

Measured: normalized growth

O=C1C=CC(=C(c2ccc(O)cc2)c2ccc(O)cc2)C=C1
inactive: locus YAL013W, strain DEP1, hits give low values 0.985 | locus YAL021C, strain ccr4, hits give low values 1 | locus YAL026C, strain drs2, hits give low values 0.972 | locus YAL030W, strain snc1, hits give low values 1 | locus YBL061C, strain skt5, hits give low values 0.982 | locus YBR009C, strain hhf1, hits give low values 0.981 | locus YBR021W, strain FUR4, hits give low values 0.992 | locus YBR023C, strain chs3, hits give low values 0.968 | locus YBR171W, strain sec66, hits give low values 0.968 | locus YBR229C, strain ROT2, hits give low values 0.991 | locus YBR231C, strain swc5, hits give low values 0.987 | locus YBR279W, strain paf1, hits give low values 0.99 | locus YCL011C, strain gbp2, hits give low values 0.972 | locus YCL016C, strain dcc1, hits give low values 1.01 | locus YCL029C, strain bik1, hits give low values 0.99 | locus YCL069W, strain vba3, hits give low values 0.959 | locus YCR088W, strain abp1, hits give low values 0.975 | locus YDL005C, strain med2, hits give low values 0.977 | locus YDL035C, strain GPR1, hits give low values 1 | locus YDL040C, strain nat1, hits give low values 0.991 | locus YDL074C, strain BRE1, hits give low values 1.06 | locus YDL101C, strain DUN1, hits give low values 1 | locus YDL134C, strain PPH21, hits give low values 0.998 | locus YDL185W, strain tfp1, hits give low values 1 | locus YDL192W, strain arf1, hits give low values 0.982 | locus YDR001C, strain nth1, hits give low values 0.975 | locus YDR069C, strain doa4, hits give low values 0.952 | locus YDR101C, strain arx1, hits give low values 0.995 | locus YDR137W, strain rgp1, hits give low values 0.988 | locus YDR150W, strain NUM1, hits give low values 1.01 | locus YDR159W, strain sac3, hits give low values 0.972 | locus YDR162C, strain NBP2, hits give low values 1.01 | locus YDR195W, strain ref2 0.927 | locus YDR297W, strain sur2, hits give low values 0.987 | locus YDR318W, strain mcm21, hits give low values 0.982 | locus YDR334W, strain swr1, hits give low values 0.962 | locus YDR335W, strain msn5, hits give low values 0.968 | locus YDR388W, hits give low values 0.972 | locus YDR392W, strain spt3, hits give low values 0.986 | locus YDR502C, strain sam2, hits give low values 1 | locus YEL003W, strain gim4, hits give low values 0.974 | locus YEL037C, strain rad23, hits give low values 0.973 | locus YEL061C, strain CIN8 (second series), hits give low values 0.938 | locus YEL061C, strain CIN8, hits give low values 1.01 | locus YER015W, strain faa2, hits give low values 0.99 | locus YER016W, strain bim1, hits give low values 0.983 | locus YER110C, hits give low values 0.976 | locus YER111C, strain swi4, hits give low values 0.969 | locus YER155C, strain BEM2 (second series), hits give low values 1.01 | locus YER155C, strain BEM2, hits give low values 0.997 | locus YER167W, strain BCK2, hits give low values 0.993 | locus YFR010W, strain ubp6, hits give low values 0.945 | locus YGL078C, strain dbp3, hits give low values 0.994 | locus YGL086W, strain mad1, hits give low values 0.986 | locus YGL167C, strain pmr1, hits give low values 0.994 | locus YGL173C, strain kem1, hits give low values 0.98 | locus YGL227W, strain vid30, hits give low values 0.971 | locus YGL240W, strain doc1, hits give low values 0.983 | locus YGL248W, strain PDE1, hits give low values 0.991 | locus YGL253W, strain hxk2, hits give low values 0.967 | locus YGR078C, strain PAC10, hits give low values 1.03 | locus YGR135W, strain pre9, hits give low values 1 | locus YGR229C, strain SMI1, hits give low values 1.02 | locus YGR252W, strain gcn5, hits give low values 0.97 | locus YHR013C, strain ard1, hits give low values 0.985 | locus YHR027C, strain rpn1, hits give low values 1 | locus YHR030C, strain SLT2, hits give low values 0.994 and 1.04 | locus YHR079C, strain IRE1 (second series), hits give low values 0.989 | locus YHR079C, strain IRE1, hits give low values 1.05 | locus YHR094C, strain hxt1, hits give low values 0.989 | locus YHR129C, strain ARP1, hits give low values 0.994 | locus YHR142W, strain chs7, hits give low values 0.962 | locus YHR200W, strain rpn10, hits give low values 0.988 | locus YIL066C, strain RNR3, hits give low values 0.992 | locus YIL073C, strain SPO22, hits give low values 0.976 | locus YIL125W, strain kgd1, hits give low values 0.995 | locus YIR030C, strain dcg1, hits give low values 0.986 | locus YJL092W, strain hpr5, hits give low values 0.953 | locus YJL095W, strain BCK1 (second series), hits give low values 0.975 | locus YJL095W, strain BCK1, hits give low values 1.03 and 1.02 | locus YJL115W, strain asf1, hits give low values 0.966 | locus YJL129C, strain trk1, hits give low values 0.965 | locus YJL134W, strain LCB3, hits give low values 0.994 | locus YJL154C, strain vps35, hits give low values 0.98 | locus YJL164C, strain tpk1, hits give low values 1 | locus YJL166W, strain qcr8, hits give low values 0.984 | locus YJL168C, strain set2, hits give low values 0.98 | locus YJL187C, strain SWE1 (second series), hits give low values 0.998 | locus YJL187C, strain SWE1, hits give low values 0.993 | locus YJR043C, strain POL32, hits give low values 1.04 | locus YJR066W, strain TOR1, hits give low values 0.979
